Screening data deposited in PubChem by several laboratories.
A selection: hits, their analogues and other compounds. The true share with any hit is near 4.8%.
APP transl inh: inhibitors of APP translation via 5'UTR reporter, primary screen, APP 5'UTR luciferase, SH-SY5Y cells. SH-SY5Y APP 5'UTR-luciferase reporter, luminescence. inhibition, % at 2 µM. 0.82% of 190,000 active;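 active means inhibition above a set limit, derived from the sample mean plus 3 SD, cut at about 45% in these data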
APP 5'UTR act: activators of APP 5'UTR luciferase reporter, primary screen, SH-SY5Y cells. SH-SY5Y APP 5'UTR luciferase reporter, luminescence; zero percent = DMSO vehicle wells. activation, % at 2 µM. 1% of 190,000 active. AID 1276, 2008;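 active means activation above a set limit, based on mean plus 3 SD of controls, cut at about 140% in these data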
STAT1 activator: STAT1 signaling activators, primary screen, cell-based, HTS, luciferase reporter; 2.6% of 200,000 active; AID 932, 2007; NIH 3T3 STAT1-luciferase reporter, IFN-gamma, luminescence; 100% = IFN-gamma alone, no compound; activation (% of control), % at 5.5 µM;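 active means activation above the screen-wide mean activation plus 3 SD, cut at about 130% in these data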
NF-kB neuron act: activators of NF-kB expression in neurons, primary screen, cell-based, HTS; 1.6% of 190,000 active; fold change at 12.5 µM; human neuronal cells, NF-kB reporter expression; active compounds read high; AID 1239, 2008; in the data active means fold change above about 3.3
Wee1 degr inh: Wee1 degradation inhibitors, primary screen, cell-based, HeLa, Wee1K328M-luciferase, luminescence; 1.2% of 220,000 active; Wee1-like protein kinase (Homo sapiens), P30291; reporter increase, % at 5 µM; HeLa Luc-Wee1K328M stability; 100% = proteasome inhibitor MG132 effect;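 active means activation above the mean of all tested compounds plus 3 SD, set per screening run, cut at about 8.8% in these data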;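 further: cells exposed to compound for 20 h before luminescence read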
Target sequence (P30291 whole entry K328M): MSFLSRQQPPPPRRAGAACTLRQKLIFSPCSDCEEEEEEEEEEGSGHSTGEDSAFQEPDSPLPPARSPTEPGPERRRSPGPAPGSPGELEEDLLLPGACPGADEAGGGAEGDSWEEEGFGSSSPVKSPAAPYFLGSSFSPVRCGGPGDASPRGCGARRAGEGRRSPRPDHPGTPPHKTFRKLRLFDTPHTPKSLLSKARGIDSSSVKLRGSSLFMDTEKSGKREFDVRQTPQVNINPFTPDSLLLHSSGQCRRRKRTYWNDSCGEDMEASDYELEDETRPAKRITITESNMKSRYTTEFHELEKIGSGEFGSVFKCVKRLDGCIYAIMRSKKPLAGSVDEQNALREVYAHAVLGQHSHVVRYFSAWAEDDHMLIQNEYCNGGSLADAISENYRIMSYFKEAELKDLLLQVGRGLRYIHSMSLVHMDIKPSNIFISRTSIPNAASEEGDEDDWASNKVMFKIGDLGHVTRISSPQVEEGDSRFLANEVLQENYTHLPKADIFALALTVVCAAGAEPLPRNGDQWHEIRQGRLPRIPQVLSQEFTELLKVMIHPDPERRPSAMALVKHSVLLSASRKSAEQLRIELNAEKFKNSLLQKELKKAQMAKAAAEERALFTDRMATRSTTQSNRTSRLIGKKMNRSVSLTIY
Hsp70 activator: Hsp70 transcriptional activators, primary screen, cell-based, HeLa, Hsp70 promoter luciferase, luminescence, 10 µM. HeLa Hsp70 promoter luciferase reporter; scaled: vehicle 0, proteasome-inhibitor control 100%. activation, % at 10 µM. 0.04% of 200,000 active;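 active means activation above the mean across all tested compounds plus 3 SD, cutoff set per campaign, cut at about 5.5% in these data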
A number is an active result; 0 = inactive; - = no result shown.

SMILES	APP transl inh	APP 5'UTR act	STAT1 activator	NF-kB neuron act	Wee1 degr inh	Hsp70 activator
Nc1ccc2oc3ccccc3c2c1	0	0	0	0	0	0
c1cncc(Nc2nc(-c3cccnc3)cs2)c1	0	0	0	0	0	0
O=C(/C=C/c1c(F)cccc1Cl)Nc1ccncc1	0	0	0	0	0	0
Cc1cccc2c(=O)c(C(=O)NCc3cccs3)c[nH]c12	0	0	136	-	0	0
O=c1c(C/C=C/c2ccccc2)c(O)ccn1Cc1cccc(Cl)c1	0	0	0	0	11	0
O=C(/C(=N\Nc1ccc(Br)cc1)Sc1nnnn1-c1ccccc1)c1ccccc1	0	0	0	0	0	0
Clc1ccccc1-c1nc(-c2ccncc2)no1	-	-	-	-	0	-
CCOc1ccc(C(=O)Nc2ccc(C(F)(F)F)n(C)c2=O)cc1	0	0	0	0	0	0
COc1ccccc1CNC(=O)c1ccc(N2CCOCC2)c([N+](=O)[O-])c1	0	0	0	0	0	0
COC(=O)Nc1ccc(S(=O)(=O)N2c3ccccc3CCC2C)cc1 (configuration not stated)	60.6	0	0	0	0	0
O=C(C1CCCN(Cc2ccccc2Br)C1)N1CCCCC1 (configuration not stated)	0	0	0	0	11	0
CN(C)c1ccc(/C=N/n2cnn(Cc3ccccc3Cl)c2=S)cc1	0	0	0	0	0	0
CCNCc1cc(Cl)cc(OC)c1OC(C)C	0	0	0	0	9.2	0
CCc1cc2c(=O)n(-c3ccc(C)cc3)cnc2s1	0	0	139	4.2	0	0
Cc1ccc(NC(=S)NNC(=O)c2nn(C)c(C)c2Cl)cc1	0	0	131.1	0	0	0
O=C(NC(Nc1nc2ccc([N+](=O)[O-])cc2s1)(C(F)(F)F)C(F)(F)F)c1ccccc1Cl	66	0	0	0	0	0
COC(=O)C1=C(N)Oc2cc(C)n(Cc3cccnc3)c(=O)c2C1c1cccc(OC)c1OC (configuration not stated)	0	0	0	0	9.2	0
Fc1ccc(-c2cnn3c(-c4cccs4)ccnc23)cc1	0	220	0	6.7	0	0
CN1CCN(CC(=O)N2c3ccccc3C(C)(c3ccc(Cl)cc3)CC2(C)C)CC1 (configuration not stated)	0	0	0	0	0	0
CC(C)Oc1ccc(NC(=O)Oc2ccccc2)cc1	0	0	130	0	0	0
Nc1c(C(=O)N/N=C/c2ccc(F)cc2)oc2nc(-c3ccccc3)cc(-c3ccco3)c12	-	-	-	-	0	-
Cc1ccc(C(=O)NC(=S)Nc2cccc3nsnc23)cc1	0	0	0	0	0	0
COc1ccccc1/C=C/C(=O)c1cc(Br)ccc1OC(=O)c1ccco1	0	0	0	-	13	0
Oc1ccccc1Nc1ncnc2c1oc1ccccc12	0	0	0	0	0	0
O=C1C=CC(=O)C(C2=C3C(=O)N(CCc4ccccc4)CC(=O)N3CCC2)=C1	64.7	0	0	0	0	0
SMILES	APP transl inh	APP 5'UTR act	STAT1 activator	NF-kB neuron act	Wee1 degr inh	Hsp70 activator
O=C(O)/C=C/C(=O)Nc1ccccc1-c1ccccc1NC(=O)/C=C/C(=O)O	-	-	0	0	0	0
Cc1nc2cc(NC(=O)NC(C)(C)C)ccc2n1C	0	0	0	0	0	0
Cn1nnnc1SCC(=O)Nc1ccc2c(c1)OCO2	0	0	141.2	0	0	0
CCOc1ccc(C(=O)c2cc([N+](=O)[O-])ccc2N2CCOCC2)cc1	94	0	0	3.6	0	0
O=C(N/N=C/c1ccc(-c2ccccc2Cl)o1)c1ccccc1	0	0	137	0	0	0
CCOC(=O)c1cc(-c2ccc(C)cc2)nc2nc(SC)[nH]c(=O)c12	0	0	0	4	0	0
O=C(Nc1ccccc1O)c1csc2c1CCCC2	0	0	0	0	9.4	0
Cc1cccc(-c2nsc(SCC(=O)N3CCCC3)n2)c1	0	0	134	3.9	0	0
O=C(Nc1nc(-c2cccs2)cs1)c1ccc(S(=O)(=O)N2CCCCC2)cc1	0	0	0	0	0	0
CC(=O)/C(C#N)=C1\NC(=O)C(Cc2ccccc2)S1 (configuration not stated)	0	0	0	0	0	0
O=C(NCc1ccccc1)c1cccc(COc2ccccc2Cl)c1	0	0	0	0	0	0
COc1cc(-c2cc3nc4ccccc4n3c(N)c2C#N)cc(OC)c1OC	-	-	-	-	0	-
COc1cccc(NC(=S)NCCN2CCOCC2)c1	0	0	0	0	0	0
Clc1ccccc1-c1nnc2sc(-c3ccncc3)nn12	0	0	0	0	0	0
COc1cccc(CNC(=O)c2cc(COc3c(F)cccc3F)on2)c1	0	0	0	0	9.8	0
Cc1ccsc1/C=N/NC(=O)c1cc(-c2ccncc2)nc2ccccc12	94	0	0	0	0	0
COc1cc(CN2CCNC(=O)C2CC(=O)N2CCc3ccccc3C2)cc(OC)c1 (configuration not stated)	0	0	0	0	0	0
CCc1cc2c(Sc3nc4ccccc4s3)ncnc2s1	0	0	142	0	0	0
CCOC(=O)Nc1cc2c(cc1C(C)=O)OCO2	0	0	0	0	0	0
Cc1ccc(C(=O)c2cc([N+](=O)[O-])ccc2N2CCCCC2)c(C)c1	96	0	0	3.9	0	0
COc1cc([N+](=O)[O-])ccc1NC(=O)CSc1nc2ccccc2n1-c1ccccc1	0	0	0	4.2	0	0
COc1ccc(NC(=O)C23CC4CC(C2)CC(n2cnc(Br)n2)(C4)C3)cc1Cl	47	0	0	0	0	0
CC(CCc1ccccc1)NC(=O)/C=C/c1ccccc1 (configuration not stated)	0	0	0	0	0	0
O=S(=O)(c1ccccc1)N1CCN(c2nnc(-c3ccccc3)c3ccccc23)CC1	-	-	-	-	9.5	-
O=C(CSc1nnc(Cn2cnc3ccccc32)o1)Nc1cccc2ccccc12	0	0	0	0	0	0
SMILES	APP transl inh	APP 5'UTR act	STAT1 activator	NF-kB neuron act	Wee1 degr inh	Hsp70 activator
CCN(CC)c1ccc(C2C(C(=O)OCCOC(C)C)=C(C)NC3=C2C(=O)CCC3)cc1 (configuration not stated)	0	0	0	0	0	0
Cc1cc(-c2nc3cccnc3s2)ccc1NS(=O)(=O)c1cccs1	0	0	146	0	0	0
O=c1c2c(-c3ccccc3)csc2ncn1/N=C/c1cccc([N+](=O)[O-])c1O	0	0	0	0	0	0
C/C(CC(=O)N(C(C)C)C(C)C)=N\NC(=O)COc1ccc(Br)cc1Br	0	0	0	0	0	0
CC1CN(C(=O)c2ccc(COc3ccc4ccccc4c3)o2)CC(C)O1 (configuration not stated)	0	0	0	0	0	0
CC(=O)c1c(C)[nH]c(C(=O)N2CCCCCC2)c1C	0	0	0	0	8.9	0
CC(=O)c1c(C)nc(-c2ccccc2)nc1N	0	0	0	0	0	0
CS(=O)(=O)c1ccc(C(=O)OCc2nnc(-c3ccc(Cl)cc3)o2)cc1[N+](=O)[O-]	0	0	0	8.4	0	0
Cc1c(/C=C/C(=O)c2ccccc2O)cnn1C	0	0	0	3.9	0	0
CC(=O)c1cccc(NC(=O)C2CCCC2)c1	0	0	0	0	0	0
COC(=O)c1c(NC(=O)CN2C(=O)c3ccccc3C2=O)sc(Cc2ccc3c(c2)OCO3)c1C	0	0	0	0	0	0
